Screening data: PubChem BioAssay, National Center for Advancing Translational Sciences (NCATS)
LmPK inhibitor – inhibitors of Leishmania mexicana pyruvate kinase; Q27686; purified LmPK, Kinase-Glo ATP luminescence, 1 h; Potency, µM (titrated, usually from 57.5 µM), without a hit: top-dose activity change, negative = inhibition, usual class: inhibitors; actives 0.37% (n = 290,000); AID 1721; also: potency is read from the fitted curve at half-maximal effect; % is scaled to controls: 0 for no effect and ±100 for the full control effect
Target sequence (Q27686 whole entry, looked up): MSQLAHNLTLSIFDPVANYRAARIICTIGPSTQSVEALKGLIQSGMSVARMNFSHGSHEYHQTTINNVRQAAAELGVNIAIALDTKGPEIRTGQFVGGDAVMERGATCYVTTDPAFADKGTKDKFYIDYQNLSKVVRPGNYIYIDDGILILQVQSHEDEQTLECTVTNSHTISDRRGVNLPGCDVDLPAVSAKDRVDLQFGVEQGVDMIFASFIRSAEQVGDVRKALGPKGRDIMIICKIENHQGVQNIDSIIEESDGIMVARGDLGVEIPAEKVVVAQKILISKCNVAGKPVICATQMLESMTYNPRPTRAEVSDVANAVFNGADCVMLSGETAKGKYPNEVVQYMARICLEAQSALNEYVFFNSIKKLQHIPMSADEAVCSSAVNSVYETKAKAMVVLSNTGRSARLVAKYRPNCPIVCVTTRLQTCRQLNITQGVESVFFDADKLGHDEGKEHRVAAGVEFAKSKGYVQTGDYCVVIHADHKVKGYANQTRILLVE
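Pyruvate kinase activity monitored as ATP production (luciferase luminescence). Conditions: 0.1 nM enzyme, 0.5 mM PEP, 0.1 mM ADP, 1 h, RT; normalized against uninhibited and no-enzyme wells.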
Pf growth 48h – inhibits P. falciparum growth in the first generation, 48 h. actives 5.9% (n = 310,000). P. falciparum luciferase growth in erythrocytes, 48 h. Potency, µM (highest dose often 28.7 µM), without a hit: at the top dose activity change, negative = inhibition, most hits filed as inhibitors. AID 504832; also: potency is read from the fitted curve at half-maximal effect; % is scaled to controls: 0 for no effect and ±100 for the full control effect
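Erythrocytes infected with P. falciparum carrying an integrated firefly luciferase reporter (2% hematocrit, 0.1% parasitemia final) were exposed to compounds in RPMI 1640 with 0.5% Albumax at 37 C, 5% CO2. Growth inhibition was scored as reduced luminescence.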
Shiga inhibitor – Shiga toxin inhibition | AID 2315 | actives 9.2% (n = 290,000) | inhibition, % at 38.7 µM | Vero cells, Shiga toxin protein synthesis inhibition reporter; in the data active = inhibition mostly above about 28%, no sharp cut-off; inactive = mostly below about 43%; also: 0% is about no effect
Pf growth 96h – inhibits malaria parasite growth, 96 h. P. falciparum luciferase reporter growth, 96 h. Potency, µM (doses to about 28.7 µM), inactives show at the highest dose activity change, negative = inhibition, most hits filed as inhibitors. actives 6.9% (n = 320,000); also: potency is read from the fitted curve at half-maximal effect; % is scaled to controls: 0 for no effect and ±100 for the full control effect
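Luminescence readout: decreased luciferase signal marks inhibited growth of reporter-expressing P. falciparum in infected red cells (2% hematocrit, 0.05% parasitemia final), exposed to compound two generations (96 h, 37 C, 5% CO2).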
Cycloheximide cs – affects cycloheximide protein synthesis inhibition readout, counter-screen. cell reporter, cycloheximide protein synthesis inhibition counterscreen. max response, %. actives 12% (n = 300,000); in the data active = max response mostly above about 13%, no sharp cut-off; inactive = mostly below about 14%; also: read at 38.3 µM for the half of the compounds with a filed dose; 0% is about no effect
Starred values were filed as active, the others as inactive; i = inactive; ? = inconclusive; · = no result given; + = active, no number; ! = not active in a repeat; [ ] = another dose, or the depositor's remark. Rows were chosen to be rich in hits. Some 22% of all compounds tested hit in one or more screens of this group. Unless noted, calls follow the shape of the dose curve; as a rule, active = well fitted inhibition curve with a large enough effect; inconclusive = small, poorly fitted or top-dose-only effect, or another doubt; inactive = no such curve, though single readings can be large or run the other way.

SMILES	LmPK inhibitor	Pf growth 48h	Shiga inhibitor	Pf growth 96h	Cycloheximide cs
CCCCOC(=O)c1ccc(NC(=O)C(=O)NCc2ccco2)cc1	6.1%	20.4%	5.4	33.4%[5.75 µM]	-2.6
CCC/C=C1/CCCOC(C(=O)NCC2CC2)(C(F)(F)F)C1 (stereo not drawn)	·	·	-12.2	·	-6.3
CC1CN(C(=O)c2ccc(COc3ccc4ccccc4c3)o2)CC(C)O1 (stereo not drawn)	2.4%	42.7%	57.2*	188.5%	27.3*
Oc1ccc(CN2CCC(Cc3ccccc3)CC2)c2cccnc12	-2.5%	?	21.5	2.5%	4.6
CC(=O)c1ccc(S(=O)(=O)NC2CC(=O)N(c3cccc(F)c3)C2)cc1 (stereo not drawn)	·	7.2%	·	0.6%	·
CCCCn1c(N)c(N(CC(C)C)C(=O)CSCc2ccc(Cl)c(Cl)c2)c(=O)[nH]c1=O	·	11.7µM*	·	?	·
CCN(CC)S(=O)(=O)c1ccc(OC)c(NC(=O)c2ccc(N3CCCC3=O)cc2)c1	·	?	·	9.28µM*	·
CCOC(=O)N1CCN(S(=O)(=O)c2ccc(C(=O)Nc3sc4c(c3C(=O)OC)CCN(C)C4)cc2)CC1	-2.6%	-19.8%	-23.1	?	-6.9
COc1cccc(-c2nnn(CC(=O)N3CCCCC3)n2)c1	-3.1%	75.6%	41.2*	?	21.3*
CCc1cc(-c2[nH]ncc2-c2nc3ccccc3n2C)c(O)cc1O	0.0%	-18.2%	13.1	-24.9%	-3.1
O=C(c1ccco1)N1CCN(c2ncnc3scc(-c4ccccc4)c23)CC1	6.2%	·	-11.4	0.0%	4.3
O=C1/C(=C/c2ccccc2F)SC(=S)N1CC(=O)N1CCCCC1c1cccnc1 (stereo not drawn)	-8.3%	-6.9%	8.8	14.7µM*	-3.6
COc1cc2c(cc1OC)C(=O)Cc1ccc3c(c1CN(C)CC2)OCO3	1.9%	9.28µM*	-43.1	?	-1.3
COc1ccc2[nH]cc(CCNS(=O)(=O)c3ccccc3)c2c1	-5.2%	-13.1%	17.2	?	-0.9
CCCCCCCC(=O)Nc1cc(C(=O)NCCC)ccc1N1CCC2(CC1)CC(c1ccccc1)=NO2	-3.6%	?	-3.2	7.38µM*	1.4
Cc1cccc([C@@H]2[C@@H]3C(=O)N(Cc4ccccc4)C(=O)[C@@H]3[C@]3(CC(C)C)C(=O)N(c4cccc(Cl)c4)C(=O)N23)c1	1.2%	?	-5.1	?	1.0
CC(C)(C)c1ccc(/C=N/N2C(=O)CSC2=S)cc1	3.7%	2.9%	29.7	-8.1%	15.8*
CCOc1ccc(S(=O)(=O)N2CCCCC2)cc1NC(=O)CN1C(=O)NC(C)(c2ccc(C)cc2)C1=O (stereo not drawn)	·	13.1µM*	·	7.38µM*	·
Cc1cc(C)c(NC(=O)CN2C(=O)NC3(CCCCC3)C2=O)c(Cl)c1	6.1%	0.0%	19.7	13.1µM*	-3.4
NS(=O)(=O)c1ccc(CCNC(=O)CSc2nc3ccsc3c(=O)n2CCCCC(=O)O)cc1	2.0%	24.6%	0.1	7.9%	-0.8
Cc1ccc(C2CCN(C(=S)NC(C)C)C2)cc1 (stereo not drawn)	4.5%	14.5%	64.1*	10.8%	8.7
Cc1cccc(N2C(=O)C(CC(=O)Nc3cccc(F)c3)N(CCc3ccncc3)C2=O)c1 (stereo not drawn)	7.8%[11.5 µM]	-21.1%	-4.1	11.9%	-7.0
COc1ccc(-c2csc(NC(=O)COC(=O)C3=COCCO3)n2)cc1	-0.5%	89.0%	52.6	183.3%	33.1*
CCN(CC)c1ccc(/C=N/n2c(C)cc(C)cc2=O)cc1	-5.4%	7.38µM*	0.6	6.8%	-2.9
CN(C)S(=O)(=O)c1ccc(Cl)c(NC(=O)CN2CCCC2)c1	7.0%	15.9%	26.0	22.7%	-1.2
SMILES	LmPK inhibitor	Pf growth 48h	Shiga inhibitor	Pf growth 96h	Cycloheximide cs
O=C(CN1CCN(c2ccc(O)cc2)CC1)Nc1cc(S(=O)(=O)N2CCCC2)ccc1Cl	6.3%	9.28µM*	23.5	?	17.5
O=C(COC(=O)c1ccc(S(=O)(=O)C(F)F)cc1)Nc1cccnc1Cl	·	-19.0%	·	11.2%	·
N#Cc1ccc(Oc2ccc(S(=O)(=O)N3CCOCC3)cn2)cc1	·	?	·	0.2%	·
Cc1ccc(NC2CCCN(C(=O)c3cc4ncccn4n3)C2)cc1C (stereo not drawn)	-4.8%	-0.5%	-4.7	?	-3.5
CCc1c(C)c(C#N)c2[nH]c3ccccc3n2c1=S	?	-5.6%	-4.8	?	-2.4
CN(c1ccccc1)S(=O)(=O)c1nnc(NC(=O)C2CCCCC2)s1	-8.3%	6.0%	-9.1	23.0%	5.2
COc1ccc(OCc2cc(C(=O)NC3Cc4ccccc4C3)no2)c(Cl)c1	-4.1%	15.4%	12.6	0.6%	-4.1
COc1cc2[nH]c(-c3ccc(C)cc3)cc(=O)c2cc1OC	-1.9%	-25.5%	+!	?	29.3*
S=C(Nc1ccccn1)c1ccccn1	?	?	71.1*!	6.57µM*!	42.3*
COc1ccc(-c2cc(C(=O)N3CCCCCC3)no2)cc1OC	0.4%	70.4%	51.7*	134.2%	30.4*
CC(C)COC(=O)Nc1nnc(SCCOc2ccccc2)s1	3.3%	22.4%	5.8	458.6%	0.3
Cc1ncoc1C(=O)N1CCc2c([nH]c3ccccc23)C1C1CCCCC1 (stereo not drawn)	-1.6%	14.7µM*	72.3*	?	51.9*
Cc1cc(C(=O)CN2C(=O)NC3(CCCc4ccccc43)C2=O)c(C)n1C (stereo not drawn)	-7.2%	?	-3.9	·	-1.2
O=C(/C=C/c1cccc(Br)c1)c1ccc2c(c1)OCO2	-8.2%	19.7%	62.5*	14.7%	25.4*
CCOC(=O)c1ccc(-c2ccc3c(c2)CCC3)nc1C	-4.1%	-6.6%[0.00184 µM]	93.3*	297.3%	28.9*
CN1CCN(Cc2cn[nH]c2-c2ccc(F)cc2F)[C@@H](c2ccccc2)C1	11.0%	37.6%	-11.5	2.62µM*	3.0
COc1cccc(C(=O)/C=C/Nc2cccc(O)c2)c1	14.1µM*	·	-10.3	239.6%	-1.1
CC1(C)NC(=O)N(CC(=O)N2CCCC(C(F)(F)F)C2)C1=O (stereo not drawn)	·	?	·	20.6%	·
Cc1cc(Nc2nc3ccccc3nc2Cl)n(-c2ccccc2)n1	4.0%	·	-8.7	?	-4.3
Cc1ccc(S(=O)(=O)N[C@H](C(=O)NCC2CCC(C(=O)O)CC2)C(C)C)cc1 (stereo partly drawn)	-3.8%	8.9%	-6.0	-3.0%	-3.9
O=C(N/N=C/c1ccccc1F)c1ccccc1OCc1ccccc1	3.8%	?	74.5*	9.9%	20.2*
CCCCc1nnc(NC(=O)CN2C(=O)NC3(CCCCC3)C2=O)s1	-4.2%	9.9%	-9.3	-2.0%	-1.6
O=C1/C(=C/c2ccco2)SC(=S)N1CCC(=O)N1CCCCC1CCO (stereo not drawn)	14.0%	?	16.2	?	11.0*
COc1ccc(COC(=O)c2ccc(Br)c(S(=O)(=O)N3CCOCC3)c2)cc1F	·	3.29µM*	·	?	·
CCN(CC(=O)NCCc1ccc(S(N)(=O)=O)cc1)Cc1ccccc1	-8.1%	2.6%	-13.6	-19.1%	-2.5
